The source of these data is PubChem BioAssay (NCATS).

The structures appear in SMILES notation. Inconclusive results are not listed. Activity calls are given as the source filed them. Calls follow the shape of the dose curve; as a rule, active = well fitted inhibition curve with a large enough effect; inconclusive = small, poorly fitted or top-dose-only effect; inactive = flat fitted curve, though single readings scatter.
% is scaled to controls: 0 for no effect and ±100 for the full control effect.

The test system of the experiment is NIH3T3. Briefly: Cytotoxic Profiling of Annotated Libraries Using Quantitative High-Throughput Screening (AID 1296008). Also: nearly all actives have a fitted effect of over 60% in size. To be noted: Five cell lines viability, CellTiter-Glo ATP luminescence, 48-72 h; max response: stronger effect = lower value. An outline of the steps:
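Cytotoxicity was measured as CellTiter-Glo ATP luminescence, read after 10 min at room temperature. Compound treatment of the cells lasted 48 or 72 hr at 37 degrees Celsius in a qHTS format.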
For orientation: Cellular ATP, detected with luciferase, serves as a proxy for viable cell number.
Regarding `COc1cc([C@H]2OC[C@]3(OC(C)=O)[C@@H](c4ccc(O[C@@H]5O[C@H](CO)[C@@H](O)[C@H](O)[C@H]5O)c(OC)c4)OC[C@H]23)ccc1O`, the max response was 4.83% (inactive). Turning to `CCn1nnnc1NCc1ccc(C(C)C)cc1`, the call was inactive. For the compound `C=C1C[C@]23C[C@H]1CC[C@H]2[C@]1(C)CCC[C@@]2(CO)C(=O)O[C@H]([C@H]21)[C@@H]3O`, the max response was 2.59% (inactive). For `CC(=O)O[C@@H]1C[C@]2(C)[C@@]3(CCC4[C@@]5(C)CC[C@H](O[C@@H]6O[C@H](C(=O)O)[C@@H](O)[C@H](O[C@@H]7O[C@H](CO)[C@H](O)[C@H](O)[C@H]7O[C@@H]7O[C@@H](C)[C@H](O)[C@@H](O)[C@H]7O[C@@H]7OC[C@](O)(CO)[C@H]7O)[C@H]6O[C@@H]6O[C@H](CO)[C@H](O)[C@H](O)[C@H]6O)C(C)(C)C5CC[C@]42C)O[C@@H](O)[C@]12C3CC(C)(C)[C@@H](OC(=O)/C=C/c1ccc(O)c(O)c1)[C@@H]2OC(=O)/C=C/c1ccccc1` (stereo partly drawn), the call was inactive.

As to `CC(C)CC(=O)OC[C@H]1O[C@@](COC(=O)CC(C)C)(O[C@H]2O[C@H](CO)[C@@H](O)[C@H](O)[C@H]2O)[C@@H](OC(=O)CC(C)C)[C@@H]1OC(=O)CC(C)C`, the result was inactive.

For the compound `NC(=O)c1cccc(-c2cc(O)cc(OC(=O)NC3CCCCC3)c2)c1`, the max response is -15.7% (inactive).

In the case of `CC1(C)CC(=O)N(CCCCN2CCN(c3ncccn3)CC2)C(=O)C1`, the result was inactive. Consider `C[C@H](NCc1ccc(OCc2ccccc2F)cc1)C(N)=O`, for which the max response is 1.69% (inactive). As for `C[C@@H]1C(=O)O[C@H]2CC34[C@H]5C[C@@H](C(C)(C)C)C36[C@@H](OC(=O)[C@@H]6O)OC4(C(=O)O5)[C@]21O` (stereo partly drawn), the max response is 4.14% (inactive). Take `CC1CCC2(NC1)OC1C(=O)C3C4CCC5CC(O[C@@H]6O[C@H](CO)[C@@H](O)[C@H](O)[C@H]6O[C@@H]6O[C@@H](C)[C@H](O)[C@@H](O)[C@H]6O)CCC5(C)C4CCC3(C)C1C2C` (stereo partly drawn): the max response was -2.88% (inactive). As for `Cc1nn(C)c(COc2ccc(N3CCN(S(=O)(=O)N(C)C)CC3)cc2)c1-c1cccc2c(CCCOc3cccc4ccccc34)c(C(=O)O)n(CCN3CCOCC3)c12`, the max response is -0.0408% (inactive). Take `C/C=C(\C)C(=O)O[C@H]1[C@H](O)[C@]2(COC(C)=O)[C@H](O)C[C@]3(C)C(=CCC4[C@@]5(C)CC[C@H](O[C@@H]6O[C@H](C(=O)O)[C@@H](O[C@@H]7O[C@H](CO)[C@@H](O)[C@H](O)[C@H]7O)[C@H](O)[C@H]6O[C@@H]6O[C@H](CO)[C@@H](O)[C@H](O)[C@H]6O)[C@](C)(CO)C5CC[C@]43C)[C@@H]2CC1(C)C` (stereo partly drawn): the max response is 2.26% (inactive). For the compound `CC(C)=CC/C=C(/C)[C@H]1CC[C@]2(C)[C@@H]1[C@H](O)CC1[C@@]3(C)CC[C@H](O)C(C)(C)[C@@H]3[C@@H](O[C@@H]3O[C@H](CO)[C@@H](O)[C@H](O)[C@H]3O[C@@H]3O[C@@H](C)[C@H](O)[C@@H](O)[C@H]3O)C[C@]12C` (stereo partly drawn), the compound was called inactive. `OC[C@H]1O[C@@H](Oc2cc(O)cc(/C=C/c3ccc(O)cc3)c2)[C@H](O)[C@@H](O)[C@@H]1O`: the call was inactive. Take `CC(C)=CCc1ccc(Oc2c(O)cc(C)cc2CO)c(C(=O)O)c1O`: the call was inactive. The same measure, in the same setting: the same measure for `CC(=O)N(O)CCCCCN1C(=O)CCC1=O`: “inactive”; for `CC(C)NC[C@H](O)COc1ccc(CCOCC2CC2)cc1`: “inactive”. Regarding `C=CCc1ccc(O[C@@H]2O[C@H](CO)[C@@H](O)[C@H](O)[C@H]2O)c(OC)c1`, the compound was called inactive.
